PubChem BioAssay (Tox21)
Several values for one entry are separate records, joined by “and”; a condition that tells them apart may be missing. Identical values can stand only once. Inconclusive results are not listed. Activity calls are given as the source filed them. The call rests on the fitted dose curve; in most records, active means well fitted curve in the direction sought with a large enough effect in the repeat runs; inconclusive means weak or mixed curves; inactive means no such curve, though single readings can be large; an effect the other way counts as inactive or inconclusive.

Columns and labels:
[1] = A CellTox Green Cytotoxicity Assay to monitor cytotoxicity in HEK293 cells - 32 hour (AID 1224881); further: nearly all actives have a fitted effect of over 40% in size
Procedure, shortened: (§1)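 Cytotoxicity was tracked continuously in HEK293 cells by a DNA-binding dye excluded from viable cells. Compounds were transferred in DMSO 5 h after seeding; fluorescence was recorded at intervals up to 40 h.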

[2] = A CellTox Green Cytotoxicity Assay to monitor cytotoxicity in HepG2 cells - 0 hour (AID 1224882); further: nearly all actives have a fitted effect of over 35% in size
Procedure, shortened: (§2)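 Real-time, homogeneous cytotoxicity readout: dead-cell DNA staining by CellTox Green in HepG2 monolayers, fluorescence measured at timed intervals up to 40 h of continuous compound exposure.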

[3] = A CellTox Green Cytotoxicity Assay to monitor cytotoxicity in HepG2 cells - 32 hour (AID 1224883); further: nearly all actives have a fitted effect of over 50% in size; further: potency means the concentration at half of the fitted maximal effect
Procedure, shortened: as §2

[4] = A CellTox Green Cytotoxicity Assay to monitor cytotoxicity in HEK293 cells - 8 hour (AID 1224884); further: nearly all actives have a fitted effect of over 35% in size
Procedure, shortened: as §1

[5] = qHTS RealTime-Glo MT Cell Viability Assay in HepG2 cells - 16 hour (AID 1224885); further: nearly all actives have a fitted effect of over 50% in size
Procedure, shortened: (§3)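 Real-time, nonlytic viability: 600 HepG2 cells/well mixed with NanoLuc enzyme plus prosubstrate; 5 h settle, compound (DMSO) added by pintool; luminescence monitored over 40 h at 37 C.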

[6] = qHTS RealTime-Glo MT Cell Viability Assay in HEK293 cells - 8 hour (AID 1224887); further: nearly all actives have a fitted effect of over 50% in size; further: potency means the concentration at half of the fitted maximal effect
Procedure, shortened: (§4)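 Nonlytic bioluminescent viability monitoring. HEK293 at 600 cells/well with reagent; 5 h settle; compound transfer by pintool; plates held at 37 C and read at set time points.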

[7] = A CellTox Green Cytotoxicity Assay to monitor cytotoxicity in HEK293 cells - 16 hour (AID 1224888); further: nearly all actives have a fitted effect of over 35% in size
Procedure, shortened: as §1

[8] = qHTS RealTime-Glo MT Cell Viability Assay in HepG2 cells - 0 hour (AID 1224889); further: nearly all actives have a fitted effect of over 50% in size; further: potency means the concentration at half of the fitted maximal effect
Procedure, shortened: as §3

[9] = qHTS RealTime-Glo MT Cell Viability Assay in HEK293 cells - 0 hour (AID 1224880); further: nearly all actives have a fitted effect of over 45% in size; further: potency means the concentration at half of the fitted maximal effect
Procedure, shortened: as §4

[10] = qHTS RealTime-Glo MT Cell Viability Assay in HEK293 cells - 24 hour (AID 1224886); further: nearly all actives have a fitted effect of over 50% in size; further: potency means the concentration at half of the fitted maximal effect
Procedure, shortened: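 Cells + reagent dispensed (600 cells/well, HEK293) → 5 h at 37 C/5% CO2 → 23 nL compound in DMSO pinned → 40 h at 37 C → luminescence read at 0, 8, 16, 24, 32, 40 h.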

Measured: Potency

COC(=O)CC(=O)C(C)(C)C
inactive: [1] | [2] | [3] | [4] | [5] | [6] | [7] | [8]

OCCSc1ccccc1
inactive: [9] | [2] | [3] | [4] | [5] | [6] | [7] | [8]

CN1Cc2cc(C(=O)N3CCC(C4CCNCC4)CC3)ccc2N[C@@H](CC(=O)O)C1=O
inactive: [1] | [2] | [3] | [4] | [5] | [10] | [6] | [7] | [8]

CC1(C)C(=O)N(Br)C(=O)N1Cl
inactive: [1] | [2] | [3] | [4] | [5] | [10] | [6] | [7]

CC1(C)C2=CCCC(C)(C)[C@]23CC[C@H]1C3
active: [9] 24.5 µM | [8] 34.7 µM
inactive: [2] | [4] | [5] | [10] | [6] | [7]

CCCCC1C(=O)N(c2ccccc2)N(c2ccc(O)cc2)C1=O (centres undefined)
inactive: [9] | [2] | [4] | [7] | [8]
active: [3] 10.7 µM

O=C(O)c1cccc(O)c1
inactive: [1] | [2] | [3] | [4] | [5] | [6] | [7] | [8]

Cc1cc(OI)c(C(C)C)cc1-c1cc(C(C)C)c(OI)cc1C
inactive: [1] | [2] | [3] | [4] | [5] | [6] | [7] | [8]

Cc1nccn1-c1ccc(Sc2cccc(C3(C(N)=O)CCOCC3)c2)cc1
active: [10] 1.38 µM
inactive: [9] | [2] | [4] | [7] | [8]

Fc1c(F)c(F)c(Br)c(F)c1F
inactive: [9] | [2] | [4] | [5] | [10] | [6] | [7] | [8]

O=C(Nc1ccc([N+](=O)[O-])cc1)Nc1ccc([N+](=O)[O-])cc1
inactive: [9] | [2] | [4] | [7] | [8]
active: [10] 8.49 µM

CCCCCCCC/C=C\CCCCCCCC(=O)OC(CO)CO
inactive: [1] | [2] | [3] | [4] | [5] | [10] | [7] | [8]

C1COCO1
inactive: [1] | [2] | [3] | [4] | [5] | [10] | [6] | [7] | [8]

CCCCCCCCCOC(C)=O
inactive: [1] | [2] | [3] | [4] | [5] | [10] | [6] | [7] | [8]

CCC(C)(O)CCC=C(C)C (centres undefined)
inactive: [1] | [2] | [3] | [4] | [5] | [6] | [7] | [8]

CCCCC(=O)O[C@]1(C(=O)CO)CC[C@H]2[C@@H]3CCC4=CC(=O)CC[C@]4(C)[C@H]3[C@@H](O)C[C@@]21C
active: [8] 9.52 µM
inactive: [1] | [2] | [3] | [4] | [5] | [10] | [6] | [7]

CCCCC(CC)C(=O)OCCOCCOCCOCCOC(=O)C(CC)CCCC (centres undefined)
inactive: [9] | [2] | [3] | [4] | [5] | [6] | [7] | [8]

NC(=O)Nc1ccc(Cl)c(Cl)c1
inactive: [9] | [2] | [4] | [5] | [10] | [6] | [7] | [8]

COC(OC)(C(=O)c1ccccc1)c1ccccc1
inactive: [1] | [2] | [3] | [4] | [5] | [10] | [6] | [7] | [8]

C[C@]12CCC(=O)C=C1C=C[C@@H]1[C@@H]2CC[C@@]2(C)[C@H]1CC[C@@]21CCC(=O)O1
inactive: [9] | [2] | [3] | [4] | [5] | [6] | [7]
active: [8] 7.56 µM

CC(=O)OCC(=O)[C@H]1CC[C@H]2[C@@H]3CCC4=CC(=O)CC[C@]4(C)[C@H]3CC[C@]12C
inactive: [2] | [3] | [4] | [5] | [7]
active: [9] 9.52 µM | [8] 3.01 µM

CC#N
inactive: [9] | [2] | [4] | [5] | [10] | [6] | [7] | [8]

CC1CC(=O)NN=C1c1ccc(NCC(C)(C)NCC(O)COc2cc(Cl)ccc2C#N)cc1 (centres undefined)
inactive: [1] | [2] | [3] | [4] | [5] | [6] | [7] | [8]

CCCCCCCCCCCC[N+](C)(C)CC(=O)[O-]
inactive: [9] | [2] | [5] | [10] | [6]

CCCCCCOC(=O)C(C)C
inactive: [1] | [2] | [3] | [4] | [5] | [10] | [6] | [7] | [8]

O=[N+]([O-])c1cccc(S(=O)(=O)NCCNS(=O)(=O)c2cccc([N+](=O)[O-])c2)c1
inactive: [1] | [2] | [3] | [4] | [5] | [10] | [6] | [7] | [8]

O=C(CCC1CCN(Cc2ccccc2)CC1)c1ccc2c(c1)NCCCC2
active: [6] 9.52 µM
inactive: [9] | [2] | [4] | [5] | [7] | [8]

CCCCCCCCCCCC[N+](C)(C)CCCS(=O)(=O)[O-]
inactive: [9] | [2] | [3] | [5] | [10] | [6]

CC1=C(/C=C/C(C)=C\C=C\C(C)=C\C(=O)O)C(C)(C)CCC1
inactive: [9] | [2] | [4] | [10] | [6] | [7] | [8]

O=C(Nc1ccccc1)Nc1ccccc1
inactive: [9] | [2] | [3] | [4] | [5] | [7] | [8]

CCOC(=O)/C=C/C(=O)O
inactive: [1] | [2] | [3] | [4] | [5] | [10] | [6] | [7] | [8]

CN1CCN(CCCN2c3ccccc3Sc3ccc(S(=O)(=O)N(C)C)cc32)CC1
inactive: [2] | [4] | [7]
active: [3] 26.8 µM

Cc1ccc(S)cc1
inactive: [2] | [4] | [5] | [10] | [6] | [7]
active: [3] 17.4 µM

CCCCCCOC(=O)CCCCCCCC(=O)OCCCCCC
inactive: [2] | [3] | [4] | [5] | [6] | [7]

C/C(=N/NC(=O)c1ccncc1)C(=O)O
inactive: [1] | [3] | [4] | [5] | [6] | [7] | [8]

CSc1ccc(Oc2ccc(S(N)(=O)=O)cc2CN(C)C)cc1C
active: [10] 49 µM
inactive: [1] | [2] | [4] | [5] | [8]

CC(C)CCCCCOC(=O)CCCCC(=O)OCCCCCC(C)C
inactive: [1] | [2] | [4] | [5] | [10] | [6] | [7]

COCC(O)CO (centres undefined)
inactive: [2] | [3] | [4] | [5] | [10] | [6] | [7] | [8]

CC(=O)Oc1ccc2c(c1)CC[C@@H]1[C@@H]2CC[C@]2(C)[C@@H](O)CC[C@@H]12
inactive: [2] | [4] | [5] | [7]

Nc1ccc(S(=O)(=O)O)c(N)c1
inactive: [2] | [3] | [5] | [10] | [6] | [8]

COc1cc2c(N3CCN(C(=O)Nc4ccc(OC(C)C)cc4)CC3)ncnc2cc1OCCCN1CCCCC1
inactive: [1] | [2] | [4] | [5] | [7] | [8]
active: [3] 26.8 µM

O=C(N[C@@H](c1ccccc1)[C@@H]1CCCCN1)c1cccc(C(F)(F)F)c1Cl
inactive: [2] | [4] | [7] | [8]
active: [10] 24.5 µM

CCOc1cc(N)c(Cl)cc1C(=O)NCC1CN(Cc2ccc(F)cc2)CCO1 (centres undefined)
active: [6] 19 µM
inactive: [2] | [3] | [4] | [7]

CCc1nn(CCCN2CCN(c3cccc(Cl)c3)CC2)c(=O)n1CCOc1ccccc1
active: [6] 10.7 µM
inactive: [1] | [2] | [3] | [4] | [7]

c1cc[c]([Bi]([c]2ccccc2)[c]2ccccc2)cc1
inactive: [1] | [2] | [4] | [5] | [6] | [7] | [8]

CN(C)CCOC1=Cc2ccccc2Sc2ccc(Cl)cc21
inactive: [2] | [4] | [10] | [6] | [7]

COc1cc2ncnc(Nc3ccc(F)c(Cl)c3)c2cc1OCCCN1CCOCC1
inactive: [2] | [4] | [7]
active: [6] 10.7 µM

O=C(N/N=C/c1ccc([N+](=O)[O-])o1)c1ccc(O)cc1
inactive: [2] | [4] | [7] | [8]

COCc1c(C(C)C)nc(C(C)C)c(/C=C/[C@@H](O)C[C@@H](O)CC(=O)O)c1-c1ccc(F)cc1
active: [3] 338 nM and 4.84 µM
inactive: [2] | [4] | [7]

O=C(OCCOCCO)c1ccccc1Nc1cccc(C(F)(F)F)c1
inactive: [1] | [2] | [4] | [5] | [10] | [6] | [7]

COc1cc2c(cc1OC)-c1cc(=Nc3c(C)cc(C)cc3C)n(C)c(=O)n1CC2
inactive: [1] | [2] | [4] | [5] | [10] | [6] | [7] | [8]

CO[C@H]1C=CO[C@@]2(C)Oc3c(C)c(O)c4c(O)c(c5c(c4c3C2=O)=NC2(CCN(CC(C)C)CC2)N=5)NC(=O)/C(C)=C\C=C/[C@H](C)[C@H](O)[C@@H](C)[C@@H](O)[C@@H](C)[C@H](OC(C)=O)[C@@H]1C
inactive: [1] | [2] | [4] | [7] | [8]
active: [3] 47.9 µM | [10] 38.1 µM

CC(=O)CC(c1ccc([N+](=O)[O-])cc1)c1c(O)c2ccccc2oc1=O (centres undefined)
inactive: [2] | [3] | [4] | [5] | [10] | [6] | [7]

Oc1ccc(Nc2ccccc2)cc1
inactive: [2] | [3] | [4] | [7]
active: [6] 17.4 µM

CC1=C(C=O)C(C)(C)CCC1
inactive: [2] | [3] | [4] | [5] | [8]

CCOC(=O)N1CCC(n2c(=O)[nH]c3cc(Cl)ccc32)CC1
inactive: [1] | [2] | [3] | [4] | [5] | [7] | [8]
